Data: PubChem BioAssay (NCI)
The panel holds about 83,000 compounds, 20% with a hit somewhere; the sample as a whole holds those more often.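 Note: values are percent growth. 100 is the growth of untreated cells, values between 100 and 0 indicate rising inhibition; between -100 and 0 indicates cell death.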 Calls of active or inactive are those of the source. How the source made its calls: active means growth percent below 10; inactive means the rest.

These compounds were tested on SK-OV-3 ovarian (assay: NCI-60 one-dose screen, 48 h (100 = growth as untreated, 0 = no growth, -100 = all killed)). Settings: 10 µM unless noted.

| SMILES | growth |
| --- | --- |
| O=C(Nc1cccnc1Nc1ccc(Cl)cc1)c1cn(Cc2cccc(Oc3ccccc3)c2)nn1 | 53% (inactive) |
| C1CCC(N2CN3c4nonc4N4CN(C5CCCCC5)CN5c6nonc6N(C2)C3C45)CC1 (centres undefined) | 109% (inactive) |
| N#Cc1c(-c2ccc(Br)cc2)nc2c(N=Nc3ccc(S(N)(=O)=O)cc3)c(N)nn2c1N | 82.8% (inactive) |
| COc1cc(/C=C/C(=O)c2cc(OC)c(OC)c(OC)c2)ccc1Oc1nc2c(c(=O)n(C)c(=O)n2C)n1C | 30.3% (inactive) |
| CC1(/C=C/c2ccc(-c3ccccc3)cc2)CCn2cnc3ncnc(c32)N1O (centres undefined) | 19.8% (inactive) |
| CCCc1cc(=O)oc2c(C(=O)CC(C)C)c(O)c(CC=C(C)C)c(O)c12 | 23.3% (inactive) |
| CS(=O)(=O)Nc1cc(-c2ccc3ncnc(Nc4ccc(OCc5ccccn5)c(Cl)c4)c3c2)cnc1Cl | -27.1% (active) |
| CCN1CCN(CCNc2nccc(-c3c(-c4ccc(F)c(O)c4)nc4occn34)n2)S1(=O)=O | 54% (inactive) |
| COc1ccc(C2[C@@H](Cl)C(=O)N2c2cc(OC)c(OC)c(OC)c2)cc1Cl (some centres undefined) | -0.0611% (active) |
| CN1CCN(Cc2ccc(NC(=O)c3cncc(C#Cc4cnc(N)cc4C#N)c3)cc2C(F)(F)F)CC1 | -14.6% (active) |
| CN(C)c1ccc([C@@H](C(=O)Nc2cccc([N+](=O)[O-])c2)N(C(=O)c2cc3ccccc3[nH]2)c2cccc([N+](=O)[O-])c2)cc1 | 103% (inactive) |
| c1cc(OCCN2CCCCC2)ccc1CNc1ccc2nc(CCC3CCCCC3)[nH]c2c1 | 86.1% (inactive) |
| Cc1[nH]n(-c2cccc(Cl)c2)c(=O)c1/C=C1\C=c2ccccc2=CC1=O | 15.3% (inactive) |
| CC(C)(C)OC(=O)CN1CCc2c(sc3ncnc(N4CCN(c5ccc(F)cc5)CC4)c23)C1 | 102% (inactive) |
| Cc1ccc2c(c1)sc1nc(-c3c[nH]c4ccccc34)c(Nc3ccccc3)n12 | -4.12% (active) |
| Cn1c(C#N)ccc1-c1ccc(F)c(NC(=O)c2ccc(F)cc2)c1 | 80% (inactive) |
| CCOC(=O)C1=C(CC(O)c2ccc(OC)cc2OC)NC(=O)NC1c1ccccc1 (centres undefined) | 114% (inactive) |
| CCSc1ccnc(N)n1 | 110% (inactive) |
| Cc1ccc(S(=O)(=O)c2nc(-c3ccccc3)oc2SCC(N)=O)cc1 | 98.3% (inactive) |
| CN(C)c1ccc(/C=N\NC(=O)c2ccc3nc(-c4ccc(Cl)cc4)[nH]c3c2)cc1 | 98.3% (inactive) |

| SMILES | growth |
| --- | --- |
| CCOC(=O)C1=C(c2ccccc2)N=C2N(c3ccccc3)N=C(C(C)=O)N2C1c1ccc(F)cc1 (centres undefined) | 107% (inactive) |
| CN(C)Cc1ccc(NC(=O)c2cncc(C#Cc3cnc(N)c4ncccc34)c2)cc1C(F)(F)F | 105% (inactive) |
| CCN(CC)CCn1c2ccc(OC)cc2c2sc3cc(O)ccc3c(=O)c21 | 52.3% (inactive) |
| Cc1cc(=O)oc2cc(Oc3nc(Br)cn4c(Br)cnc34)ccc12 | 85.5% (inactive) |
| Nc1[nH]nc2nc(-c3ccccc3)n3c4ccccc4nc3c12 | 93% (inactive) |
| O=[N+]([O-])c1ccccc1Sc1ccccc1[N+](=O)[O-] | 90.9% (inactive) |
| CC1(C)N=C(N)N=C(N)N1c1ccc(S(=O)(=O)Nc2nccs2)cc1 | 102% (inactive) |
| c1ccc(-c2ccc3c(c2)C2(CCNCC2)CN3)cc1 | 79.4% (inactive) |
| CCOC(=O)/C=C1\S/C(=N\Nc2cc(=O)[nH]c3ccc(Br)cc23)N(c2ccccc2)C1=O | 110% (inactive) |
| COc1ccc(C2CC(n3ccnc3)c3cc(OC)c(OC)c(OC)c32)cc1O (centres undefined) | 86.3% (inactive) |
| COC(=O)c1c2c(c[n+]([O-])c1C)C(=O)C=C(NCc1ccccc1)C2=O | -87.6% (active) |
| COc1ccc2c(c1)c(-c1nc(-c3ccc4ccccc4c3)cs1)cn2C | 93% (inactive) |
| Cc1ccc2c(c1)nc(C)n2-c1ncnc2c1CC(C)c1cc(O)ccc1N2C (centres undefined) | 14.1% (inactive) |
| Cc1cc(N2CCN(CC(=O)Nc3ccc4c(ccn4Cc4ccccc4)c3)CC2)nc(N2CCOCC2)n1 | 81.9% (inactive) |
| COCCn1cc(-c2csc(-c3c[nH]c4ccc(F)cc34)n2)c2cccnc21 | 49.7% (inactive) |
| Cc1ccc(C(=O)c2ccc(CC(=O)N/N=C/c3cccc(O)c3O)n2C)cc1 | 68% (inactive) |
| CC[C@@H](C(=O)[C@@H](C)[C@@H](O)[C@H](C)[C@@H]1O[C@@H]([C@@H](CC)C(=O)ONC(=O)c2ccccc2O)CC[C@@H]1C)C1O[C@]2(C=CC(=O)[C@]3(CC[C@@](C)([C@H]4CC[C@](O)(CC)[C@H](C)O4)O3)O2)[C@H](C)C[C@@H]1C (some centres undefined) | 120% (inactive) |
| COc1cc(-c2nccc3[nH]c(-c4cccc5[nH]ccc45)nc23)cc(OC)c1OC | 15.1% (inactive) |
| CC(C)Cc1nc(Nc2ccccc2)[nH]c(=O)c1C#N | 60% (inactive) |
